We go through 36 compounds from PubChem BioAssay.

The assay can be described thus: probe aInhba binding on compound microarray – biochemical, small-molecule microarray, 635/667 nm fluorescence, primary screen (AID 1148).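 Note: score merges 667nm spot fluorescence with signal-to-noise for antibody binding to printed compounds.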 The note with it: higher = more signal.
The compound `C=C(C)C1C(=C)CN([C@H](CO)c2ccccc2)C1=O` (stereo partly specified) showed a composite z-score of -0.103. For the compound `COc1ccc(C(O)C2C=CC3C(=O)N(c4ccccc4)C(=O)C3N2Nc2ccccc2F)cc1OCc1ccccc1` (stereo unspecified), the composite z-score is 1.14. Turning to `COCCCNC(=O)[C@@]1(Cc2ccccc2)N=C(c2ccc(OCCCO)cc2)O[C@H]1c1ccccc1`, the composite z-score stood at 0.786.

The compound `CC(C)C(CO)N1C(=O)[C@@H]2[C@H]3C(=O)OCC=C[C@H]3OC23C=CCN(C(C)C)C(=O)[C@@H]13` (stereo partly specified) showed a composite z-score of -0.0963. Then `[N-]=[N+]=Nc1ccccc1[C@H]1OC(c2ccc(OCCCO)cc2)=N[C@@]1(Cc1ccccc1)C(=O)O`, with 0.0342; and `Cc1ccc(S[C@]2(C(=O)NC(C)C)CC(=O)N(Cc3ccccc3Cl)[C@@H]2c2ccc(CO)cc2I)cc1`, with -0.224. In turn, `CN(C)CCCCCCNC(=O)[C@@H]1C[C@@H]2C(=O)N[C@@H](CCCCN)C(=O)N2[C@@H]1c1cccc(OCCO)c1` displayed a composite z-score of 1.57. `CC(C)(C)OC(=O)CC[C@]12N=C(c3ccc(OCCCO)cc3)O[C@H]1c1ccccc1N(CCS(=O)(=O)c1ccccc1)C2=O` registered a composite z-score of 0.0785. To `COCCn1c(C(=O)N2CCCC2)cc2c1C[C@H]1CN(C(=O)c3ccccc3)[C@@](Cc3ccc(F)cc3)(C(=O)OC)[C@@H]21` belongs -0.0931; to `CC1CC/C=C\[C@H]2OC34C=CCN(C(C)(C)C)C(=O)[C@H]3N(CCCCCCO)C(=O)[C@@H]4C2C(=O)O1` (stereo partly specified), -0.224. Then `COCCOC(=O)N1C(=O)[C@@]2(c3cc(C#Cc4ccc(OC)cc4)ccc31)[C@H](C(N)=O)[C@H]1C(=O)O[C@H](c3ccccc3)[C@H](c3ccccc3)N1[C@@H]2c1ccccc1OCCO`, with 0.398; and `O=C1OCCC/C=C\[C@H]2OC34C=CCN(c5ccc6ccccc6c5)C(=O)[C@H]3N(CCCCCCO)C(=O)[C@@H]4C12` (stereo partly specified), with -0.128.

For `COc1ccc([C@H]2C[C@H]3C(Br)=C[C@@H]2C(=O)[C@]32CO2)cc1`, the composite z-score was -0.0822. Consider `COCCOC(=O)N1C(=O)[C@@]2(c3cc(C#CCCO)ccc31)[C@H](c1ccc(OCCO)cc1)N1[C@H](c3ccccc3)[C@H](c3ccccc3)OC(=O)[C@H]1[C@@H]2C(=O)N1CCN(c2ncccn2)CC1`, for which the composite z-score turned out to be 0.0947. `Cc1ccc(C(C)CC(O)C2C=CC3C(=O)N(C)C(=O)C3N2NC(=O)OC(C)(C)C)o1` (stereo unspecified) registered a composite z-score of 0.4. Then `C=CC[C@@]1(C(=O)N(C)C)N=C(c2ccc(OCCCO)cc2)O[C@@H]1c1ccccc1N=[N+]=[N-]`, with 0.274; and `COCCOC(=O)N1C(=O)[C@@]2(c3cc(C#CCCO)ccc31)[C@H](C(=O)Nc1nc3ccccc3s1)[C@H]1C(=O)O[C@H](c3ccccc3)[C@H](c3ccccc3)N1[C@@H]2c1ccc(OCCO)cc1`, with 0.138; and `O=C(c1ccccc1)N1Cc2ccccc2[C@@H]2OC(c3ccc(OCCCO)cc3)=N[C@]2(Cc2ccccc2)C1=O`, with 0.188. Then `NCCCCCNC(=O)[C@@H]1C[C@@H]2C(=O)N[C@@H](Cc3ccccc3)C(=O)N2[C@@H]1c1cccc(OCCO)c1`, with -0.182; and `COc1ccc([C@H]2OC[C@@H]3CC4(CC=CC4)C(=O)N32)cc1`, with -0.159; and `CN1C(=O)C2C=CC(C(O)Cc3ccccc3)N(Nc3ccccc3)C2C1=O` (stereo unspecified), with 0.0622.

Consider `[N-]=[N+]=NCc1ccccc1[C@@H]1OC(c2ccc(OCCCO)cc2)=N[C@]1(Cc1ccccc1N=[N+]=[N-])C(=O)N1CCOCC1`, for which the composite z-score was 0.636. Then `COc1ccc(CCNC(=O)[C@@]2(Sc3ccc(C)cc3)CC(=O)N(C3CCCCC3)[C@@H]2c2ccc(CO)cc2I)cc1`, with 0.0391; and `[N-]=[N+]=NCc1ccccc1[C@@H]1OC(c2ccc(OCCCO)cc2)=N[C@]1(CCS(=O)(=O)c1ccccc1)C(=O)NCc1ccccc1`, with 1.09; and `O=C1OCC=C[C@H]2OC34C=CCN(CCN5CCOCC5)C(=O)[C@H]3N(CCCO)C(=O)[C@@H]4[C@@H]12` (stereo partly specified), with -0.128.

`CCc1oc(CC[C@@H](CO)NC(=O)NCCn2cc(C3(O)CCCCC3)nn2)c(C(=O)OC)c1C(=O)OC` yielded a composite z-score of 0.174. Then `COC(=O)[C@@]1(Cc2ccc(F)cc2)[C@H]2c3cc(C(=O)N(C)C)n(Cc4nc5ccccc5[nH]4)c3C[C@H]2CN1C(=O)c1ccccc1`, with 0.348; and `COc1ccc(CCN2C(=O)[C@@]3(c4ccc([N+](=O)[O-])cc4)CC(=O)N(C4CCCCC4)[C@@H]3c3ccc(CO)cc32)cc1`, with 0.158; and `O=C(O)[C@@]1(CCS(=O)(=O)c2ccccc2)COC(c2ccc(OCCCO)cc2)=N1`, with -0.108.

On to `CC(C)C[C@@H]1NC(=O)[C@H]2C[C@@H](C(=O)NCCCCCCN)[C@@H](c3ccc(O)cc3)N2C1=O`, for which the composite z-score worked out at 0.243.

The compound `CCCC[C@H]1OB(O)C[C@H]2C1=C(COc1ccccc1)C[C@H]1C(=O)N(C)C(=O)[C@H]12` registered a composite z-score of -0.0933.

As to `O=C1O[C@H](c2ccccc2)[C@H](c2ccccc2)N2[C@H]1[C@@H](C(=O)N1CCN(c3ncccn3)CC1)[C@]1(C(=O)Nc3ccc(C#CC4=CCCCC4)cc31)[C@H]2c1ccc(O)cc1`, the composite z-score was -0.0448.

`C#CCN(CC=C(C)C)[C@H](CO)c1ccccc1` showed a composite z-score of -0.0719. To `Cc1ccc(S[C@]2(C(=O)NCCN3CCOCC3)CC(=O)N(Cc3ccccc3Cl)[C@@H]2c2ccc(CO)cc2)cc1` belongs -0.255; to `O=C1NC(=O)C2C1C=CC(C(O)Cc1ccccc1)N2Nc1ccc(Cl)cc1Cl` (stereo unspecified), 0.0345. Then `C=CCOC(=O)[C@@H]1[C@H]2C(=O)O[C@H](c3ccccc3)[C@H](c3ccccc3)N2[C@H](c2ccc(OCCOC(=O)[C@@H]3C[C@@H]4C(=O)N5CCC[C@H]5C(=O)N4[C@@H]3c3ccc(O)cc3)cc2)[C@@]12C(=O)Nc1ccc(I)cc12`, with -0.101.
